Hits are enriched below; roughly 2.7% of the tested compounds scored in any of these assays.
Nrf2 inh = Nrf2 pathway inhibition; A549 ARE-Fluc reporter, luciferase luminescence, 18-24 h; Potency, µM (doses to about 46 µM), hits mostly inhibitors; 2.1% of 360,000 active; note: nearly all actives have a fitted effect of over 60% in size
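Nrf2 function is reported as luminescence of an ARE-controlled luciferase in A549 cells. Compounds were tested at several concentrations, and a CellTiter-Fluor read on the same wells flagged cytotoxicity.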
IDH1 R132H inh = blocks human mutant IDH1 R132H enzyme; O75874; IDH1-R132H enzyme, NADPH consumption, diaphorase/resazurin fluorescence; Potency, µM (titrated, usually from 76.6 µM), hits mostly inhibitors; 0.093% of 390,000 active; note: nearly all actives have a fitted effect of over 65% in size
Target sequence (O75874 whole entry R132H, stated change not applied): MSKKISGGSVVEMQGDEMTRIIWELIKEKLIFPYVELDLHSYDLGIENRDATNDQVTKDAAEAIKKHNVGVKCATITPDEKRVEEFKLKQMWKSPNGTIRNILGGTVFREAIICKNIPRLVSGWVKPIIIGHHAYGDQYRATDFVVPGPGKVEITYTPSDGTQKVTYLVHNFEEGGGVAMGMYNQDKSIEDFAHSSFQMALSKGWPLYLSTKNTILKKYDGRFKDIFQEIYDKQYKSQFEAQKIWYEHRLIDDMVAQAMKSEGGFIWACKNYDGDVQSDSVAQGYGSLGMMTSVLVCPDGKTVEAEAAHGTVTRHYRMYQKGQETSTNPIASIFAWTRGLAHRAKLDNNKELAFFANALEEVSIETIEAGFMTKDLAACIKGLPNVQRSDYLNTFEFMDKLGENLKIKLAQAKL
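IDH1-R132H (0.5 ug/mL dispensed) in pH 7.5 Tris buffer was preincubated 30 min with compound, then given a substrate mix of 0.016 mM NADPH and 2 mM alpha-KG for 80 min at room temperature; remaining NADPH was read by diaphorase/resazurin fluorescence.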
Nrf2 activator = Nrf2 pathway activation | AREc32 ARE-luciferase reporter (MCF7-derived line), luminescence, 24 h | Potency, µM (titrated, usually from 46.1 µM), usual class: activators | 0.31% of 410,000 active; note: nearly all actives have a fitted effect of over 65% in size
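ARE activation measured as luciferase luminescence (Steady-Glo, 30 min RT) in AREc32_Fluc cells after 24 hr compound exposure at 37 deg C, 5% CO2; cells seeded overnight at 1000/well in OPTI-MEM, 5% FBS.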
12-LOX inh = blocks human arachidonate 12S-lipoxygenase; P18054; purified 12hLO, xylenol orange hydroperoxide absorbance; Potency, µM (top dose mostly 108 µM), actives largely listed as inhibitors; 1.1% of 580,000 active; AID 1671190
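Purified human 12hLO (150 nM final) in 25 mM Hepes, 0.01% Triton X-100, pH 7.0 was preincubated 15 min at room temperature with compound. Then 40 uM arachidonic acid was added, 30 min. Hydroperoxide was read by Fe-XO absorbance ratio 573/405 nm.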
LDHA inh = LDHA (human) enzyme inhibition; P00338; purified LDHA, NADH/diaphorase-resazurin fluorescence; stronger effect = lower value; activity change, % (values are at about 110 or 230 µM); 0.15% of 480,000 active; AID 1347041; in the data active = activity change below about -30%; inconclusive = mostly about -25% to -30%
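Resorufin fluorescence (ex540/em590), read at 0 and 20 min after diaphorase/resazurin addition, reports the NADH left after a 5 min room-temperature reaction of 2 nM human LDH5 with 0.06 mM NADH and 0.2 mM pyruvate.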
A549 tox = A549 cytotoxicity, counter-screen for Nrf2 inhibitors; A549 ARE-Fluc cells, CellTiter-Fluor viability, 18-24 h; Potency, µM (highest dose often 46 µM), hits mostly inhibitors; 0.16% of 390,000 active; AID 504648
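A549 ARE-Fluc cells in 5% FBS OPTI-MEM, 5000 cells/well, rested 2 h then exposed to compounds in concentration-response for 18-24 h at 37 °C. Viability by CellTiter-Fluor fluorescence (Ex 405/Em 525) after 30 min; luciferase luminescence (BugLite, 15 min, RT) read afterwards.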
IDH1 autofl = counter-screen for mutant IDH1 inhibitors: fluorescence interference; shares compounds with IDH1 R132H inh; Resorufin detection reagent fluorescence interference, cell-free; inhibition of signal, % at 51.2 µM; 750 tested, under 10 active
WT IDH1 inh = selectivity of mutant IDH1 inhibitors: human wild-type IDH1. Potency, µM (top dose mostly 115 µM), actives largely listed as inhibitors. shares compounds with IDH1 R132H inh. WT IDH1 enzyme, NADPH diaphorase/resazurin fluorescence. 9% of 750 active; note: nearly all actives have a fitted effect of over 55% in size
Target sequence (O75874 whole entry, looked up): as the sequence (O75874 whole entry R132H, stated change not applied) above, with H132R counted along it
IDH1 R132H conf = confirmation of human mutant IDH1 inhibitors. AID 624002. 83% of 750 active. Potency, µM (highest dose often 76.6 µM), most hits filed as inhibitors. IDH1 R132H enzyme, NADPH diaphorase/resazurin fluorescence. shares compounds with IDH1 R132H inh; note: nearly all actives have a fitted effect of over 50% in size
Of the large screens only hits and unclear results are named; the others gave an inactive call (follow-up assays come after a bar, where shown). Unless noted, calls come from the whole dose curve; as a rule, active = well fitted curve in the direction sought with a large enough effect; inconclusive = small, poorly fitted or top-dose-only effect, or another doubt; inactive = no such curve, though single readings can be large; an effect the other way counts as inactive or inconclusive.

Cc1ccc(NC(=O)c2ccc(-c3nn(C)c(=O)c4ccccc34)cc2)cc1	Nrf2 inh inconclusive
COc1ccccc1-c1nc(S(=O)(=O)c2ccc3c(c2)OCCO3)c(N2CCOCC2)o1	none (no result: Nrf2 inh, IDH1 R132H inh, Nrf2 activator, A549 tox)
COc1ccc(C2c3c(-c4ccccc4)n[nH]c3C(=O)N2c2ccc(C(=O)O)cc2)c(OC)c1 (centres undefined)	IDH1 R132H inh 40µM | IDH1 autofl inactive | WT IDH1 inh inconclusive | IDH1 R132H conf 28µM
O=c1oc2ccccc2c(O)c1/C=C1\C=Nc2ccccc21	12-LOX inh inconclusive
O=C(CN1C(=O)COc2ccc(S(=O)(=O)N3CCCCCC3)cc21)Nc1cccc(Cl)c1	Nrf2 inh inconclusive, IDH1 R132H inh inconclusive, 12-LOX inh inconclusive, A549 tox 18µM | IDH1 autofl inactive | WT IDH1 inh inactive | IDH1 R132H conf inconclusive
O=C(COC(=O)c1ccc(F)c([N+](=O)[O-])c1)NC(=O)NCc1ccccc1	IDH1 R132H inh 46µM, Nrf2 activator inconclusive | IDH1 autofl inactive | WT IDH1 inh inactive | IDH1 R132H conf 28µM
O=C(CCl)c1ccc2c(c1)CCN2C(=O)C1CCCCC1	Nrf2 inh inconclusive, IDH1 R132H inh inconclusive | IDH1 autofl inactive | WT IDH1 inh inactive | IDH1 R132H conf 40µM
O=C1NCc2ccccc2CC12CCN(Cc1ccc(CO)o1)CC2	none (no result: Nrf2 inh, IDH1 R132H inh, Nrf2 activator, LDHA inh, A549 tox)
O=C(O)Cc1ccccc1C(=O)O	none (no result: A549 tox)
C(=Nc1ccccc1N=Cc1cccs1)c1cccs1	none (no result: Nrf2 inh, IDH1 R132H inh, Nrf2 activator, A549 tox)
Cc1ccc(-c2nc(CC(=O)NCc3ccc(F)c(C)c3)cs2)o1	none (no result: Nrf2 inh, IDH1 R132H inh, Nrf2 activator, A549 tox)
CC(=O)Nc1ccc(NC(=O)c2ccc(CN3CCc4ccccc4C3)cc2)cc1	none
CCOc1ccc(N2C(=O)c3[nH]nc(-c4ccccc4)c3C2c2ccc(O)c(OC)c2)cc1 (centres undefined)	IDH1 R132H inh inconclusive (no result: Nrf2 inh) | IDH1 autofl inactive | WT IDH1 inh inactive | IDH1 R132H conf 20µM
C/C(=N/NC(=O)c1cc(-c2cccc([N+](=O)[O-])c2)n[nH]1)c1cccc(O)c1	none
CCOC(=O)c1ccc(N2C(=O)c3n[nH]c(-c4ccco4)c3C2c2ccc(OC)cc2OC)cc1 (centres undefined)	Nrf2 inh inconclusive, IDH1 R132H inh inconclusive, 12-LOX inh inconclusive | IDH1 autofl inactive | WT IDH1 inh inactive | IDH1 R132H conf inconclusive
COc1ccc(CN(Cc2nc3ccccc3c(=O)[nH]2)C(=O)NC2CCCCC2)cc1	IDH1 R132H inh inconclusive | IDH1 autofl inactive | WT IDH1 inh inactive | IDH1 R132H conf 28µM
CC1C(=O)Nc2ccc(S(=O)(=O)N3CCN(c4cccc(Cl)c4)CC3)cc2NC1=O (centres undefined)	Nrf2 inh inconclusive
O=C(c1ccco1)N1CCN(c2c(-c3ccccc3)c3cc(Cl)ccc3[nH]c2=O)CC1	Nrf2 inh inconclusive, IDH1 R132H inh inconclusive, 12-LOX inh inconclusive, A549 tox inconclusive | IDH1 autofl inactive | WT IDH1 inh inactive | IDH1 R132H conf 22µM
O=C(COC(=O)CCNS(=O)(=O)c1ccc(F)c(Cl)c1)Nc1ccc(Cl)cc1Cl	12-LOX inh inconclusive (no result: Nrf2 inh, IDH1 R132H inh, Nrf2 activator, A549 tox)
COc1ccc(-c2oc(NC(=O)CCl)c(C#N)c2-c2ccc(OC)cc2)cc1	IDH1 R132H inh 29µM, Nrf2 activator inconclusive, 12-LOX inh inconclusive | IDH1 autofl inactive | WT IDH1 inh 79µM | IDH1 R132H conf 8.9µM
CC(C)CN1C(=O)c2ccccc2C(C(=O)Nc2ccc(C(N)=O)cc2)C12CCCCC2 (centres undefined)	none (no result: Nrf2 inh, IDH1 R132H inh, Nrf2 activator, LDHA inh, A549 tox)
Cc1ccc(-c2n[nH]c3c2C(c2ccccc2)N(c2ccc(C(=O)O)cc2)C3=O)cc1 (centres undefined)	IDH1 R132H inh 52µM, 12-LOX inh inconclusive | IDH1 autofl inactive | WT IDH1 inh inactive | IDH1 R132H conf 28µM
O=C(c1cc2cc(F)ccc2[nH]1)N(Cc1ccco1)Cc1ccco1	12-LOX inh inconclusive (no result: Nrf2 inh, IDH1 R132H inh, Nrf2 activator, A549 tox)

Screening results (PubChem)
